Screens from PubChem BioAssay.
Rows were chosen to be rich in hits. Some 3.3% of all compounds tested hit in one or more screens of this group.
sPLA2-III inh = Inhibits HGIII-sPLA2 liposome hydrolysis, primary screen | Q9NZ20 | QFRET BODIPY PC-A2 liposome hydrolysis, fluorescence | inhibition, % at 12.2 µM | 0.56% of 370,000 active;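 active means inhibition above mean plus 3 SD of compounds lying within the high and low control bounds, cut at about 19% in these data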;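 further: 0% = median of test compound wells and 100% = no enzyme DMSO wells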
NR3A LBD binder = modulates the human NR3A ligand-binding domain | AID 1259313 | 2.5% of 340,000 active | Tm shift relative to glycine control, % at 25 µM | NR3A LBD differential scanning fluorimetry, Tm shift; 0% = protein alone, 100% = glycine-bound protein;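 active means melting temperature shift of at least 10% of the positive control shift, at one fixed dose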
SUMO HTRF inh = SUMOylation inhibition | 0.36% of 290,000 active | inhibition, % at 35 µM | P63279 | HTRF SUMOylation assay, SAE1/SAE2 + UBC9, in vitro; in the data active means inhibition above about 50%, passing the limit was not always enough
Target sequence (P63279 whole entry, looked up): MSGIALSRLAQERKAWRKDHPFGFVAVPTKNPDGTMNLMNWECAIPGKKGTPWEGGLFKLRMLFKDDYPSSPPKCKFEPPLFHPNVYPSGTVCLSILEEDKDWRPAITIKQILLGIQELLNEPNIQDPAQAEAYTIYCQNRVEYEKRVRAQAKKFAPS
UBC13 polyUb = human UBC13 polyubiquitination inhibition | AID 485273 | 0.47% of 330,000 active | P61088 | inhibition, % at 20 µM | UBC13 polyubiquitin chain formation, TR-FRET; in the data active means inhibition above about 45%, passing the limit was not always enough
Target sequence (P61088 whole entry, looked up): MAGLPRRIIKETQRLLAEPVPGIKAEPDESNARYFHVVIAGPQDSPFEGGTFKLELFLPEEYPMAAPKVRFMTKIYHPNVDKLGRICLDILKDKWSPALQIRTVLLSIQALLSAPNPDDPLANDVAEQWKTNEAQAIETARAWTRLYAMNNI
Starred values were filed as active, the others as inactive.

What do the screens show for `CCCC1(c2ccccc2)NC(=O)N(CC(=O)Nc2ccc(N3CCOCC3)cc2)C1=O` (stereo not given)?
sPLA2-III inh: 0; NR3A LBD binder: 3; UBC13 polyUb: -3

How did COc1ccc(NC(=O)/C=C/c2cccc(C(F)(F)F)c2)cn1 do in these assays?
sPLA2-III inh: -7; NR3A LBD binder: 11*; SUMO HTRF inh: 4; UBC13 polyUb: -3

What do the screens show for `CC(C)c1cc(C(C)C)n2nc(N)nc2n1`?
sPLA2-III inh: 3; NR3A LBD binder: 10*; SUMO HTRF inh: 12; UBC13 polyUb: 6

What do the screens show for `O=C(/C=C/c1ccccc1)NC(NC(=S)Nc1ccc(Cl)cc1Cl)C(Cl)(Cl)Cl` (stereo not given)?
NR3A LBD binder: 20*; SUMO HTRF inh: -21; UBC13 polyUb: -38

How did CC1=Cc2ccccc2C(C#N)N1C(=O)c1ccccc1 (stereo not given) do in these assays?
sPLA2-III inh: -3; NR3A LBD binder: -1; SUMO HTRF inh: -4; UBC13 polyUb: -11

What do the screens show for `COc1cc2nc(NC(=O)c3ccco3)sc(=O)c2cc1OC`?
sPLA2-III inh: -2; NR3A LBD binder: 15*; SUMO HTRF inh: 21; UBC13 polyUb: 26

Results for c1ccc(Cc2nn3c(COc4ccccc4)nnc3s2)cc1 ?
sPLA2-III inh: -10; NR3A LBD binder: -1; SUMO HTRF inh: -6; UBC13 polyUb: 7

Results for CCC(c1c[nH]c2ccccc12)c1cn(C)c2ccccc12 (stereo not given) ?
sPLA2-III inh: -29

How did O=C(NCc1cccs1)C1CCN(S(=O)(=O)c2cccc3ccccc23)CC1 do in these assays?
sPLA2-III inh: -4

Results for O=C(NC(Cc1ccccc1)C(=O)Oc1ccc2c(C(F)(F)F)cc(=O)oc2c1)OCc1ccccc1 (stereo not given) ?
NR3A LBD binder: 14*; SUMO HTRF inh: inconclusive

How did Cc1cccc(OCCNc2ccc([N+](=O)[O-])cn2)c1 do in these assays?
sPLA2-III inh: -6; NR3A LBD binder: -6; SUMO HTRF inh: 1; UBC13 polyUb: -4

How did O=C(O)CCCCCN1C(=O)/C(=C\c2ccc(-c3ccc(Cl)cc3)o2)SC1=S do in these assays?
sPLA2-III inh: -4; NR3A LBD binder: 0; SUMO HTRF inh: 24; UBC13 polyUb: -93

How did CC(C#N)(Nc1ccc(Cl)cc1)c1cccnc1 (stereo not given) do in these assays?
sPLA2-III inh: 5; NR3A LBD binder: 16*; SUMO HTRF inh: -6; UBC13 polyUb: 4

How did COC[C@@H]1CCCN1c1cccc2c1S(=O)(=O)N(C1CC1)CCCO2 do in these assays?
sPLA2-III inh: 3

Results for Nc1ncnc2c1ncn2[C@@H]1O[C@H](COP(=O)(O)O)[C@@H](O)[C@H]1O ?
sPLA2-III inh: -3; NR3A LBD binder: 1; SUMO HTRF inh: 62*; UBC13 polyUb: 0

What do the screens show for `CCOC(=O)c1ccc2nc(C)c(C)nc2c1`?
sPLA2-III inh: -3; NR3A LBD binder: 1; SUMO HTRF inh: 9; UBC13 polyUb: -8

How did Fc1cccc(F)c1Cn1ccc2ccc(-c3ccc4ccn(Cc5c(F)cccc5F)c4c3)cc21 do in these assays?
sPLA2-III inh: 5

Results for N#Cc1c(N2CCCC2)nc(N)c2c(N)nc(N3CCCC3)cc12 ?
sPLA2-III inh: -4; NR3A LBD binder: -12; SUMO HTRF inh: 100*; UBC13 polyUb: -41

Results for CC(=O)Nc1ccc(Nc2nc(Cl)nc(Nc3ccc(NC(C)=O)cc3)n2)cc1 ?
sPLA2-III inh: 1; NR3A LBD binder: 13*; SUMO HTRF inh: 8; UBC13 polyUb: -16

How did C=CCN(CC#Cc1ccc(C)cc1)Cc1ccc(OC)cc1OC do in these assays?
sPLA2-III inh: -5

What do the screens show for `CC(=O)C1=C(NC(=O)c2ccc(C(F)(F)F)cc2)C[C@@H]2[C@H]1C2(C)C`?
sPLA2-III inh: 2; NR3A LBD binder: 1; SUMO HTRF inh: 11; UBC13 polyUb: 4

Results for COc1cc2c(-c3ccc(O)cc3)nc3c(c(C)nn3-c3ccccc3)c2cc1OC ?
sPLA2-III inh: 4; NR3A LBD binder: 28*

Results for COC(=O)C1CN(CCO)CCS(=O)(=O)N1Cc1cn(Cc2ccc(C)cc2)nn1 (stereo not given) ?
sPLA2-III inh: 3

How did CCCCCCCCN1C(=O)[C@@H](CC(=O)NCC23CC4CC(CC(C4)C2)C3)C[C@@]2(C(=O)OC)C1=C[C@H](COCc1ccccc1)O[C@@H]2C do in these assays?
sPLA2-III inh: -9

Results for O=C(N/N=C/c1c[nH]c2ccccc12)C1CC1(c1ccccc1)c1ccccc1 (stereo not given) ?
sPLA2-III inh: -4; NR3A LBD binder: 13*; SUMO HTRF inh: -15; UBC13 polyUb: 4

What do the screens show for `CC1=C(C(=O)Nc2ccccc2)C(c2ccc(C)o2)n2c(s/c(=C\c3ccco3)c2=O)=N1` (stereo not given)?
sPLA2-III inh: -14; NR3A LBD binder: -7; SUMO HTRF inh: 72*; UBC13 polyUb: -31

How did COC(=O)c1cc(NC(=O)CC2SC(=Nc3ccccc3)N(CCc3c[nH]c4ccccc34)C2=O)cc(C(=O)OC)c1 (stereo not given) do in these assays?
sPLA2-III inh: -18; NR3A LBD binder: 23*; SUMO HTRF inh: -16; UBC13 polyUb: -10

What do the screens show for `COC(=O)C1=CC[C@@H](NC(=O)OC(C)(C)C)[C@H](O)[C@H]1O[Si](C)(C)C(C)(C)C`?
sPLA2-III inh: -12

What do the screens show for `O=C(NCCc1ccccc1)c1cccc(NC(=O)C2CC2)c1`?
sPLA2-III inh: -6; NR3A LBD binder: -1

What do the screens show for `COc1ccc2oc(=O)c(C(=O)NCc3ccco3)cc2c1`?
sPLA2-III inh: 5; NR3A LBD binder: -2; SUMO HTRF inh: 52*; UBC13 polyUb: 7

How did COc1ccc(OC)c(S(=O)(=O)N/N=C\c2c[nH]c3ccccc23)c1 do in these assays?
sPLA2-III inh: -16; NR3A LBD binder: 32*; SUMO HTRF inh: -12; UBC13 polyUb: 2

How did CC(=O)N1[C@H](CO)[C@@H](c2ccccc2)[C@@H]1CN(C(=O)c1ccc(F)cc1)C(C)C do in these assays?
sPLA2-III inh: -1

What do the screens show for `O=C(Nc1cc([N+](=O)[O-])c2[nH]c(=O)c3ccccc3c2c1)C(F)(F)F`?
sPLA2-III inh: 7; NR3A LBD binder: 44*

What do the screens show for `Cc1cc(C)cc(OCC(C)CN2CCC(C(O)(c3ccccc3)c3ccccc3)CC2)c1` (stereo not given)?
sPLA2-III inh: -16

What do the screens show for `O=C(CSc1nnc(NC(=O)C2CC2)s1)Nc1cccc(F)c1`?
sPLA2-III inh: -4; NR3A LBD binder: 14*; SUMO HTRF inh: 17; UBC13 polyUb: 0

Results for CNC(=S)N(Cc1ccc2c(c1)OCO2)C1CC(=O)N(c2ccc(F)cc2)C1=O (stereo not given) ?
sPLA2-III inh: -63; NR3A LBD binder: 22*; SUMO HTRF inh: 1; UBC13 polyUb: 3

Results for COc1ccc(CNS(=O)(=O)/C=C/c2ccc(F)cc2CNC(=O)OC(C)(C)C)cc1 ?
sPLA2-III inh: -1

How did Cc1ccc(NC(=O)C(OC(=O)c2cc(C)oc2C)c2ccccc2)cc1 (stereo not given) do in these assays?
sPLA2-III inh: -31; NR3A LBD binder: 2; SUMO HTRF inh: -18; UBC13 polyUb: 6
